AHR activator: AHR activators, primary screen, cell-based, luminescence, luciferase reporter, human; activation, % at 5 µM; Aryl hydrocarbon receptor (Homo sapiens), P35869; AHR-responsive luciferase reporter cells; 320,000 compounds, 2.5% hits; in the data active = activation above about 47%
Target sequence (P35869 whole entry, looked up): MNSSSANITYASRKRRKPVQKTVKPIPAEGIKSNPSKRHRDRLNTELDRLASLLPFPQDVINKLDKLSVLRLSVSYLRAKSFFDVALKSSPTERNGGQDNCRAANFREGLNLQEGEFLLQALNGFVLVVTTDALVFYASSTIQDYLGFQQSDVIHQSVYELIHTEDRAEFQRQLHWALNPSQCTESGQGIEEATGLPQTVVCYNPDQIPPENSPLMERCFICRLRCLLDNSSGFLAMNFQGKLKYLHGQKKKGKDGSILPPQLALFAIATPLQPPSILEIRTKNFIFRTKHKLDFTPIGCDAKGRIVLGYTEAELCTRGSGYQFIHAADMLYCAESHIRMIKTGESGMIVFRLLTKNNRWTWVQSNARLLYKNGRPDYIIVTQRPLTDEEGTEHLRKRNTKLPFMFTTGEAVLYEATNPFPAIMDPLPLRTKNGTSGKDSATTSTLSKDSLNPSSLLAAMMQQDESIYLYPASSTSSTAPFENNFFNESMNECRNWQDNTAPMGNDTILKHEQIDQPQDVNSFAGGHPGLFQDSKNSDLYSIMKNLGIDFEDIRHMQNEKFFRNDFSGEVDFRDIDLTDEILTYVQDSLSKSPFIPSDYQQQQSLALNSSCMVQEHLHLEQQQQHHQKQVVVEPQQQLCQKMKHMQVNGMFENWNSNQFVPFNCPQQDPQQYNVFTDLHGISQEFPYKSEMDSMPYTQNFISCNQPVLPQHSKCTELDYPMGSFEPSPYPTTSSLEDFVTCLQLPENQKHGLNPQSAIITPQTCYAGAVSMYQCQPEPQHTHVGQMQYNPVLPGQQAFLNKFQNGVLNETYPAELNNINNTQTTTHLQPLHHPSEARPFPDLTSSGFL
ALR H2O2 inh: inhibitors of human ALR sulfhydryl oxidase, primary screen, biochemical, H2O2 detection, HRP-luminol luminescence, single point; inhibition, % (concentration not given with the values); purified ALR, DTT oxidation; FAD-linked sulfhydryl oxidase ALR (Homo sapiens), P55789; 290,000 compounds, 3.8% hits;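 active = mean replicate inhibition above about 79%, with every replicate also reaching it, limit read from the data; inconclusive = only one of the two criteria met; inactive = mean below limit and not every replicate reaching it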
Bfl-1 A1 inh: caspase 3/7 activation in MEF A1-2A-BIM cells, primary screen, A1 inhibitor project, cell-based, luminescence, HTS; Caspase-Glo 3/7 luminescence, 3 h; percent of clofoctol response, vehicle zero; caspase activation, % (no concentration beside the values); 330,000 compounds, 0.066% hits;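 active = over half of replicate activation scores above 10%, or exactly half above 10 with the replicate mean above 10; inconclusive = replicate mean below 10 yet half the replicates above 10; inactive = over half of replicates below 10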
Efflux pump mplx: inhibitors of Candida efflux pumps in yeast, primary screen, S. cerevisiae, Nile Red, multiplex; S. cerevisiae Candida pump triplex; inhibition, % at 10 µM; 330,000 compounds, 0.44% hits; AID 485275, 2010;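 active = plate passing quality check with inhibition over a set limit, or well fluorescence over plate mean plus 4 SD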;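 note: Nile Red retained in pooled yeast measured as flow cytometry median fluorescence; higher means more Nile Red kept so more efflux inhibition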
VLA-4 inh: inhibition in human VLA-4 binding assay, primary screen, VLA-4 allosteric modulator project, MLPCN library, flow cytometry, VLA-4 expressing cells; Integrin alpha-4 (Homo sapiens), P13612; inhibition, % (about 7 µM as worked out from the volumes in the protocol); ligand binding flow cytometry; 330,000 compounds, 0.2% hits; in the data active = inhibition above about 50%
Mot1-301 SUMO: yeast Mot1-301 growth rescue at high temperature, primary screen, SUMOylation pathway inhibitor project, S. cerevisiae, ATP luminescence, 38.5C; S. cerevisiae Mot1-301 growth rescue; percent above DMSO median, 100 means doubled; growth rescue, % at 18.8 µM; 320,000 compounds, 1% hits;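 active = every valid replicate shows activation above 250% relative to neutral control wells; inactive = the rest, any valid replicate at or below 250%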
Of the large screens only hits and unclear results are named; the others gave an inactive call. A selection: hits, their analogues and other compounds. The true share with any hit is near 7.2%.

Fc1ccc(C(c2nnnn2CCc2ccccc2)N2CCCc3ccccc32)cc1 (stereo not given)	Bfl-1 A1 inh inconclusive (no result: Mot1-301 SUMO)
Fc1ccc(CN2C3=NCCN3c3ccccc32)cc1	ALR H2O2 inh 95.0
CCOc1ccc(N=c2oc3cc(O)ccc3cc2C(=O)NCC2CCCO2)cc1 (stereo not given)	Mot1-301 SUMO 357
C(=N\n1c2ccccc2c2ccccc21)/c1ccccc1	AHR activator 65 (no result: ALR H2O2 inh)
CN(C)c1ccc(NC(=O)CSc2nnc(-c3cnccn3)n2C)cc1	AHR activator 51.0, ALR H2O2 inh 99.3
CCCCCCOc1ccc(/C(N)=N/O)cc1	ALR H2O2 inh 98.8
O=C(C1CCCN(S(=O)(=O)c2cccc3cccnc23)C1)N1CCN(c2ccc(F)cc2)CC1 (stereo not given)	none (no result: ALR H2O2 inh)
O=[N+]([O-])c1cccc(-c2ccc(/C=N/NC(=S)Nc3cccc(F)c3)o2)c1	AHR activator 48.8
O=C(c1ccccc1)c1ccc(OC(=O)C2CCCCC2)cc1	none
CCN(CC)c1ccc(C=C2C(=O)OC3(CCCCC3)OC2=O)cc1	ALR H2O2 inh inconclusive (no result: Mot1-301 SUMO)
CC(=O)Nc1ccc(NC(=O)c2nc(-c3ccccc3)oc2C)cc1	none
CN(C(=O)c1ccc(OC2CCN(CCc3ccccc3)CC2)cc1)C1CCCCC1	none
CCOC(=O)N1CCN(C(=O)CCC2CCCC2)CC1	none
CC(=O)c1c(C)[nH]c(C(=O)Nc2ccc(C)cc2Br)c1C	AHR activator 52
O=C(Nc1ccsc1C(=O)O)c1ccc(Cl)cc1	ALR H2O2 inh 97
Cc1cccc2cc3c(NC(=O)c4ccccn4)nn(C)c3nc12	AHR activator 49
CN(CC(=O)Nc1ccc(Cl)c(Cl)c1)CC(=O)Nc1ccc2c(c1)OCO2	none
Cc1ccccc1C(=O)NCCN1CCOCC1	none
O=C(O)Cc1sc(NC2CCCCC2)nc1-c1ccc(Cl)cc1	none
CN(C)S(=O)(=O)Oc1ccsc1C(=O)Nc1ccc(C(F)(F)F)cc1	AHR activator 55.3
C=CCOn1c(=O)c(-c2cc3ccccc3o2)[n+]([O-])c2ccccc21	AHR activator 64
C(=N/n1c2ccccc2c2ccccc21)/c1ccco1	AHR activator 51
CCOC(=O)CC(NCc1ccc(OC)c(OCC)c1)c1ccc(C)cc1 (stereo not given)	none
O=c1cc(CO)oc(C(Nc2ccccn2)c2ccccc2Cl)c1O (stereo not given)	Bfl-1 A1 inh inconclusive (no result: ALR H2O2 inh)
CCOc1ccc2[nH]c3c(N4CCc5ccccc5C4)ncnc3c2c1	none
CC1CN(c2oc(-c3cccs3)nc2C#N)CC(C)O1 (stereo not given)	AHR activator 67
CC(C)CC(C)N1CCC(n2nccc2NC(=O)CCc2ccccc2)CC1 (stereo not given)	none
COc1ccc(OC)c(NS(=O)(=O)c2ccc(NC(C)=O)cc2)c1	Mot1-301 SUMO 273 (no result: ALR H2O2 inh)
CNCc1ccccc1Sc1cc(O)ccc1O	ALR H2O2 inh 82
COc1ccc(N2CCN(C(=O)CCN3C(=O)C4C5C=CC(C5)C4C3=O)CC2)cc1 (stereo not given)	none
Cc1cccc(N2CCN(C(=O)c3ccc(NC(=O)C4CCCO4)cc3)CC2C)c1 (stereo not given)	ALR H2O2 inh 98.7
CCOc1ccccc1NC(=O)Nc1ccccn1	AHR activator 54.4
Cc1ccc(NC(=O)[C@@H]2CCCN2C(=O)[C@@H]2Cc3ccccc3CN2)c(C)c1	none
CCn1c(SCC(=O)c2ccccc2)nc2sc3c(c2c1=O)CCN(C)C3	ALR H2O2 inh 99
CCn1nc(C(=O)NNS(=O)(=O)c2ccc(C)cc2)c2ccccc2c1=O	none
Cc1ccccc1-n1c(SCc2ccccn2)nc2n[nH]c(C)c2c1=N	AHR activator 66.1
COC(=O)c1cc(NCc2cccs2)ccc1N1CCOCC1	ALR H2O2 inh 100
CCn1c(/C=C/c2ccccc2[N+](=O)[O-])nc2ccccc2c1=O	none
CCOC(=O)c1nn(-c2ccccc2)c(=O)c2c(N)scc12	Mot1-301 SUMO 332
O=C1COc2ccc(C(=O)COC(=O)CNC(=O)C3CCCCC3)cc2N1	none
COc1cccc(-c2nc(CS(=O)CC(=O)NC3CCCCC3)c(C)o2)c1 (stereo not given)	ALR H2O2 inh 99
Cc1csc2ncc(C(=O)Nc3cccc(C(F)(F)F)c3)c(=O)n12	none
COc1c(-c2ccc(O)cc2)oc2cc(O)cc(O)c2c1=O	ALR H2O2 inh 98
NS(=O)(=O)c1ccc(CNC(=O)c2ccncc2)cc1	none
COc1ccc2oc(C(=O)c3ccccc3)c(NC(=O)CN3CCN(C)CC3)c2c1	Bfl-1 A1 inh inconclusive
CCC/C(=N/NC(=O)c1ccc2c(c1)OCO2)c1cccs1	AHR activator 63.6
O=C(Nc1nnc(C2CCCO2)s1)c1cccs1 (stereo not given)	AHR activator 47.6
C/C(=N\NC(=O)c1cc2ccccc2cc1O)c1cc2ccccc2o1	none (no result: ALR H2O2 inh)
COC(=O)c1cc(NC(=O)c2cccs2)ccc1N1CCOCC1	none
COc1ccc(N2CCN(C(=O)CSc3nnc(-c4cccnc4)n3-c3ccccc3)CC2)cc1	ALR H2O2 inh 94
N#C/C(=N\O)c1nc2ccccc2s1	none (no result: ALR H2O2 inh)
O=C(Cc1cccs1)Nc1nc2c(s1)CCCC2	none
COc1cccc(N2CCN(C(=O)c3ccc(CS(=O)c4ccc(C)cc4)o3)CC2)c1 (stereo not given)	none
OC[C@H]1O[C@@H](Oc2cc(O)cc(/C=C/c3ccc(O)cc3)c2)[C@H](O)[C@@H](O)[C@@H]1O	ALR H2O2 inh 99
CCOc1ccc(C2C(C#N)=C(N)Oc3nc[nH]c(=O)c32)cc1OC (stereo not given)	Mot1-301 SUMO 334 (no result: ALR H2O2 inh)
O=C(CNS(=O)(=O)c1ccccc1)NCC(=O)N1CCCCC1	none
CN(C)Cc1ccccc1Sc1ccc(Br)cc1	none
CC1CCC(C(C)C)C(OC(=O)COC(=O)c2ccc(N)cc2)C1 (stereo not given)	none
CCCn1c(C)cc(C(=O)CSc2nc3ccccc3c(=O)n2Cc2ccco2)c1C	ALR H2O2 inh 99.1
COCCn1c(CCC(=O)O)ccc1-c1cccs1	ALR H2O2 inh 81.4
CCCn1c(=N)n(CC(=O)c2cccs2)c2ccccc21	none
Cc1nc(SCc2ccc(Cl)c(Cl)c2)ncc1C(=O)O	ALR H2O2 inh 97

Screening results: PubChem, several laboratories
